PubChem BioAssay
Active and inactive are the calls of the source.

Columns and labels:
Albumin (Bos taurus) = Albumin (Bos taurus) (UniProt P02769); test: compounds binding labelled BSA control protein – biochemical, small-molecule microarray, Alexa647 label, 635/667 nm fluorescence, artefact control for SMM control protein annotation, profiling panel (AID 1118); details: BSA-A647 binding, fluorescence 635 nm, higher = more signal;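 note: score merges 667 nm emission intensity and signal-to-noise per printed compound spot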
Sequence of Albumin (Bos taurus) (P02769 whole entry, looked up): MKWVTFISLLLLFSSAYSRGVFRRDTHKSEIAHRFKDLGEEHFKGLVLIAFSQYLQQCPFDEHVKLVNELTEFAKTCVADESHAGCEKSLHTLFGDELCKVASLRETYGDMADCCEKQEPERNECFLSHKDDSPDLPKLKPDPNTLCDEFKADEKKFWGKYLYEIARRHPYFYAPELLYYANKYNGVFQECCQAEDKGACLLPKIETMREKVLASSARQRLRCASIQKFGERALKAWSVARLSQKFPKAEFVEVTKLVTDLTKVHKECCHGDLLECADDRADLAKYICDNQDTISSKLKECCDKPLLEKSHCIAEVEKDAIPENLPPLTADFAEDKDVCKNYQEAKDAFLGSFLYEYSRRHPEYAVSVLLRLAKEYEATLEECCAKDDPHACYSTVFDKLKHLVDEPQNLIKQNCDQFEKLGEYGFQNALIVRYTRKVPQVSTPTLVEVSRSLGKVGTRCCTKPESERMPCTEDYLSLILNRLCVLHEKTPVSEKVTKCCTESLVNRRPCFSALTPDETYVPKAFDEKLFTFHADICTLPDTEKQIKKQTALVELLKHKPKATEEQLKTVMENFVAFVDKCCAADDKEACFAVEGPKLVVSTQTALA

[1] = probe aXIP binding to arrayed compounds – biochemical, NeuroSMM set, 635/667 nm fluorescence, primary screen (AID 1119); details: small-molecule microarray, higher = more signal, called active from +8 up or from −8 down;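 note: probe is the protein aXip251-270 applied at 1 µg/mL to compound-printed slides; binding of probe to printed compounds measured as 667 nm fluorescence plus signal to noise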
[2] = probe aNOTCH3 binding on compound microarray – biochemical, small-molecule microarray, 635/667 nm fluorescence, primary screen (AID 1120); details: higher = more signal;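 note: probe is a biotin-tagged antibody raised against NOTCH3 rather than NOTCH3 protein; score merges spot fluorescence near 667 nm with spot signal to noise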
[3] = probe aNOTCH2 binding on compound microarray – biochemical, small-molecule microarray, 635/667 nm fluorescence, primary screen (AID 1121); details: higher = more signal;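 note: score merges feature fluorescence read at 667 nm with its signal to noise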
[4] = biological target: Carbonic anhydrase 2 (Homo sapiens) (UniProt P00918); test: compounds binding carbonic anhydrase 2 – biochemical, small-molecule microarray, Alexa647-labelled CAII, profiling panel (AID 1122); details: CAII-A647 binding fluorescence, higher = more signal
[5] = COS7 lysate on small-molecule microarray, probe aHis, 635 nm (AID 1123); details: COS7 cell lysate, fluorescence, higher = more signal;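 note: z-score combines 667nm fluorescence intensity with signal-to-noise per printed compound spot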
[6] = probe aLAP1 signal on lysate-treated microarray – cell lysate, small-molecule microarray, COS7 lysate, primary screen (AID 1124); details: probe aLAP1, fluorescence, higher = more signal;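 note: lysate comes from COS7 cells expressing LAP1 and is applied at 0.3 µg/mL; score merges spot fluorescence near 667 nm with signal-to-noise over triplicate slides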
Sam68 (KHDRBS1) = test: compounds binding KHDRBS1 protein – biochemical, small-molecule microarray, 635 nm fluorescence, primary screen (AID 1125); details: higher = more signal;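 note: score merges 667 nm channel intensity with signal to noise over triplicate slides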
[7] = system: Chordin-like protein 2 (CHRDL2); test: compounds binding chordin-like 2 – biochemical, small-molecule microarray, 635 nm fluorescence, primary screen (AID 1126); details: fluorescence 635 nm, higher = more signal;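 note: printed compound slides probed with Chrdl2 protein at 4 µg/mL for 1 h at 4 C; score merges 667 nm emission intensity with signal to noise over three replicate slides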
[8] = biological target: Concanavalin-A (Canavalia ensiformis) (UniProt P02866); test: compounds binding concanavalin A lectin – biochemical, small-molecule microarray, Alexa647 label, 635 nm, artefact control for SMM control protein annotation, primary screen (AID 1127); details: ConA-A647 binding fluorescence, higher = more signal;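 note: z combines 667 nm emission intensity with signal-to-noise across three replicate slides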
Sequence of Concanavalin-A (Canavalia ensiformis) (P02866 whole entry, looked up): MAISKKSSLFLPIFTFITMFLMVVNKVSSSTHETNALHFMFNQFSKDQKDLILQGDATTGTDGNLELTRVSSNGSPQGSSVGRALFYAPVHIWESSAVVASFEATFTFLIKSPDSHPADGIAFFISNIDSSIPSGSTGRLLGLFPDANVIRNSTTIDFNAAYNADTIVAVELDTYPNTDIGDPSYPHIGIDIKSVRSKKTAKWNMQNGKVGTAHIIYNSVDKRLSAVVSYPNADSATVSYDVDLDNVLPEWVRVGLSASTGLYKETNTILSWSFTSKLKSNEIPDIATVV

[9] = compounds binding Alexa647 anti-His antibody – biochemical, small-molecule microarray, 635 nm fluorescence, artefact control for SMM control protein annotation, primary screen (AID 1128); details: higher = more signal;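 note: score merges feature fluorescence with signal-to-noise for each printed compound spot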
[10] = system: Human papillomavirus type 1a E7 protein (residues 1-88); test: HPV1a E7 small-molecule binders, primary screen, biochemical, small-molecule microarray, residues 1-88, 635 nm (AID 1129); details: small-molecule microarray binding, fluorescence 635 nm; higher = more signal
[11] = biological target: Focal adhesion kinase 1 (Homo sapiens) (UniProt Q05397); test: PTK2 protein binding on printed compound slides – biochemical, small-molecule microarray, 635/667 nm fluorescence, BSA, DTT, primary screen (AID 1130); details: 635 nm fluorescence, higher = more signal;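 note: composite of spot emission at 667 nm and signal to noise over triplicate slides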
Sequence of Focal adhesion kinase 1 (Homo sapiens) (Q05397 whole entry, looked up): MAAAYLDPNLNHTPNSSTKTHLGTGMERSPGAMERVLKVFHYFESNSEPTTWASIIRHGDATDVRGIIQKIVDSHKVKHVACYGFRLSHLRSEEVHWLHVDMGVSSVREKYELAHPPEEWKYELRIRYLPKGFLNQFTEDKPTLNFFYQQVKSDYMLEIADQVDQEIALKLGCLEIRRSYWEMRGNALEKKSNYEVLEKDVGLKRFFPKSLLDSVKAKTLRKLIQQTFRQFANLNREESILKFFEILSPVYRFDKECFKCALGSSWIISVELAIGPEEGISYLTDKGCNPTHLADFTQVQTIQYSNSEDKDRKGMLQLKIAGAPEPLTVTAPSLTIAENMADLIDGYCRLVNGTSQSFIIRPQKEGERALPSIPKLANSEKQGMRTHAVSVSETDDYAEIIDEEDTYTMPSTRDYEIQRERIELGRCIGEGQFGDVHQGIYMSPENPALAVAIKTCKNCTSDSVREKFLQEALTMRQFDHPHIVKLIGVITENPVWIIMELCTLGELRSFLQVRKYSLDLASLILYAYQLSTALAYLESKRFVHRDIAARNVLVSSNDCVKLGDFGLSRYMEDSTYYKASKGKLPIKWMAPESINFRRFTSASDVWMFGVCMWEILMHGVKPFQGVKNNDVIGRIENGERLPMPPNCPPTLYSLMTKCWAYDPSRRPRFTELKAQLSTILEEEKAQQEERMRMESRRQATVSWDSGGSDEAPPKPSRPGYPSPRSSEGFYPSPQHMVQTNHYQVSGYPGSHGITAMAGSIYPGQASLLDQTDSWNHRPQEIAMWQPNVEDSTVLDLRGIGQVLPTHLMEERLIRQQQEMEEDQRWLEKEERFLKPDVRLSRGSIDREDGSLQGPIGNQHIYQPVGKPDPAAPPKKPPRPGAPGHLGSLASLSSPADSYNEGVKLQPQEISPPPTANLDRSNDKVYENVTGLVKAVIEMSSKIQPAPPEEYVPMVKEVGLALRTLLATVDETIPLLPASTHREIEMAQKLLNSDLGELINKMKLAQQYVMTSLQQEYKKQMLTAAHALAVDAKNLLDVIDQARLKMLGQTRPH

[12] = system: Fibrinogen (Alexa647-labelled); test: Alexa647-fibrinogen binding to printed small molecules – biochemical, small-molecule microarray, 635/667 nm fluorescence, artefact control for SMM control-protein annotation, profiling panel (AID 1131); details: fibrinogen-A647 binding fluorescence, higher = more signal;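 note: z-score merges 667 nm fluorescence with per-spot signal-to-noise over triplicate slides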
[13] = biological target: Follistatin (Homo sapiens) (UniProt P19883); test: FST protein binding to printed compounds – biochemical, small-molecule microarray, 635/667 nm fluorescence, primary screen (AID 1132); details: 635 nm fluorescence, higher = more signal
Sequence of Follistatin (Homo sapiens) (P19883 whole entry, looked up): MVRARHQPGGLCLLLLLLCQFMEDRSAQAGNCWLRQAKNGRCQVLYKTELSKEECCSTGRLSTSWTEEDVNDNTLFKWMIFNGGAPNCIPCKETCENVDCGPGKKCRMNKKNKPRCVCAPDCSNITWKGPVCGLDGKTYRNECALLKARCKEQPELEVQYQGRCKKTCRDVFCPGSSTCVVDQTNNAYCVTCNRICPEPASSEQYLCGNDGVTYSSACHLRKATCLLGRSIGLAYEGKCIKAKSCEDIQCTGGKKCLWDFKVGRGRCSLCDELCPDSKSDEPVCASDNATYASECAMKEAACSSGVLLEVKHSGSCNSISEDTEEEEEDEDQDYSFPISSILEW

[14] = biological target: Fibroblast growth factor 2 (Homo sapiens) (UniProt P09038); test: basic fibroblast growth factor binding to printed compounds – biochemical, small-molecule microarray, 635/667 nm fluorescence, primary screen (AID 1133); details: FGF2, fluorescence 635/667, higher = more signal
Sequence of Fibroblast growth factor 2 (Homo sapiens) (P09038 whole entry, looked up): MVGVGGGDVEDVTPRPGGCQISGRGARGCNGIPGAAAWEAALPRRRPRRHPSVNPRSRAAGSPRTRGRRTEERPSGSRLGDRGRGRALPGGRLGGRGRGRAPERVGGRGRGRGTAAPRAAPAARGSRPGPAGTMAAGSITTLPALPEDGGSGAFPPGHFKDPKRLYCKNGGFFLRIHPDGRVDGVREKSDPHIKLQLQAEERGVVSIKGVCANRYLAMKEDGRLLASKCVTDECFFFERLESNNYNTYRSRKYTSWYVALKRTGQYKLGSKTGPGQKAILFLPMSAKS

[15] = JC-1 mitochondrial potential readout, lung cancer cells – cell-based, A549, JC-1 fluorescence, basal, 24 h, 100 nL, profiling panel (AID 1138); details: higher = more signal;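 note: A549 lung adenocarcinoma cells under basal conditions with no added stimulus; test concentration not given here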
Lefty1 = Lefty1 protein binding to printed compounds – biochemical, small-molecule microarray, 635/667 nm fluorescence, primary screen (AID 1139); details: fluorescence 635/667, higher = more signal
[16] = system: wheat germ agglutinin (Triticum aestivum), Alexa647-labelled; test: Alexa647-WGA lectin binding to printed small molecules – biochemical, small-molecule microarray, 635/667 nm fluorescence, artefact control for SMM control-protein annotation, profiling panel (AID 1140); details: WGA-A647 binding, 635 nm fluorescence, higher = more signal;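 note: score merges 667 nm feature emission with signal to noise over triplicate slides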
[17] = biological target: Luciferin 4-monooxygenase (Photinus pyralis) (UniProt P08659); test: inhibition of purified Photinus pyralis luciferase – biochemical, luminescence, purified enzyme, 2006 set, primary screen (AID 1141); details: purified firefly luciferase, SteadyGlo luminescence, 30 min; higher = more signal, called active from +8 up or from −8 down;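 note: cell-free assay with purified firefly luciferase at 100 ng per well in PBS; test concentration not given here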
Sequence of Luciferin 4-monooxygenase (Photinus pyralis) (P08659 whole entry, looked up): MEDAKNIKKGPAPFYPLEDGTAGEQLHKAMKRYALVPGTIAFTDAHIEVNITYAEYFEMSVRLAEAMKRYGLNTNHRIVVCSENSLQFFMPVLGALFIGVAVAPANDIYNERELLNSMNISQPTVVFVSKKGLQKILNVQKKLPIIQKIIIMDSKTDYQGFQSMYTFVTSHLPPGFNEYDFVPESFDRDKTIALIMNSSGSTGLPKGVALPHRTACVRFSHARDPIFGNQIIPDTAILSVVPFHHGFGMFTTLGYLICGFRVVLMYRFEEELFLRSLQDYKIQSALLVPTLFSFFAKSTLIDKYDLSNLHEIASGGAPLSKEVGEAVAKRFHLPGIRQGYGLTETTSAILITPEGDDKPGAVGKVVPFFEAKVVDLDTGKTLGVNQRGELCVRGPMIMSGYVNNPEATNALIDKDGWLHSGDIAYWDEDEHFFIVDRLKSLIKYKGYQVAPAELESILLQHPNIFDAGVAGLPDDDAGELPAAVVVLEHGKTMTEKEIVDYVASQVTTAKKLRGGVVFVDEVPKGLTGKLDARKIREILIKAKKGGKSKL

SMILES	composite z-score (Albumin (Bos taurus))	composite Z-score [1]	composite z-score [2]	composite z-score [3]	composite z-score [4]	composite z-score [5]	composite z-score [6]	composite z-score (Sam68 (KHDRBS1))	composite z-score [7]	composite z-score [8]	composite z-score [9]	composite z-score [10]	composite z-score [11]	composite z-score [12]	composite z-score [13]	composite z-score [14]	z-score [15]	composite z-score (Lefty1)	composite z-score [16]	z-score [17]
C=CCOC(=O)[C@H]1[C@@H]2C(=O)O[C@@H](c3ccccc3)[C@@H](c3ccccc3)N2[C@@H](c2ccc(OCCOC(=O)[C@H]3C[C@H]4C(=O)N[C@@H](CC(C)C)C(=O)N4[C@H]3c3cccc(OCCO)c3)cc2)[C@]12C(=O)Nc1ccc(I)cc12	-0.172	0.628 (inactive)	0.233	-0.107	0.518	1.15	0.239	1.32	1.29	1.11	2	1.18	0.84	0.452	1.36	1.71	-0.175	1.22	0.437	-1.48 (inactive)
C=CCC(OC(C)=O)[C@@H]1[C@@H](N(Cc2cccc3ccccc23)C(=O)Cc2ccc(F)cc2)c2cc(OCCCO)ccc2N1C(=O)c1ccc2ccccc2n1 (stereo not given in full)	-0.0728	-0.486 (inactive)	-0.0125	0.0156	0.409	0.0549	0.398	-0.301	0.192	0.483	-0.478	-0.0554	-0.122	0.0688	0.187	0.386	-0.0984	-0.553	0.748	0.0778 (inactive)
C=C(COC)/C(=C/C[C@H](OC(C)=O)c1ccc(OCCO)cc1)c1cc(C(=O)OC)ccc1OC	-0.115	0.835 (inactive)	0.0642	-0.107	0.622	0.685	-0.0565	1.07	0.501	0.519	0.544	1.07	0.514	0.436	1.35	1.67	2.8	1.66	0.395	-1.71 (inactive)
COc1ccc([Si](C)(C)[C@@H]2[C@@H](CC(=O)N3Cc4ccccc4C[C@H]3CO)O[C@]3(C(=O)N(Cc4cccc(N5C(=O)c6cccc7cccc5c67)c4)c4ccccc43)[C@H]2C)cc1	-0.566	-0.0894 (inactive)	0.143	-0.0928	0.598	1.26	-0.235	0.817	1.27	1.12	0.846	0.956	0.434	0.883	1.35	1.62	0.129	0.937	0.423	-0.347 (inactive)
CN(C)c1ccc(C(O)C2C=CC3C(=O)N(c4ccccc4)C(=O)C3N2Nc2ccc([N+](=O)[O-])cc2)cc1 (stereo not given)	0.653	0.103 (inactive)	0.307	-0.133	0.27	2.1	0.15	1.29	-0.437	1.05	1.35	1.19	-0.165	0.979	1.01	-0.181	-0.621	0.149	0.623	-0.421 (inactive)
C=CC1c2cc(O)c(OC)cc2CCN1Cc1cc2c(cc1Br)OCO2 (stereo not given)	-0.956	0.577 (inactive)	-0.0152	-0.0891	0.823	1.99	1.25	0.342	0.775	0.142	0.976	-1.38	-0.0181	-0.851	1.27	-0.0941	-1.54	0.504	-0.623	0.0715 (inactive)
COc1ccc([Si](C)(C)[C@@H]2[C@@H](CC(=O)N(CCO)Cc3ccccc3)O[C@]3(C(=O)N(c4ccccc4)c4ccccc43)[C@H]2C)cc1	0.593	0.657 (inactive)	0.105	-0.162	0.357	1.07	0.0513	0.981	1.4	1.1	1.13	1.14	0.437	0.874	1.07	0.716	0.0115	1.29	0.291	0.293 (inactive)
O=C1O[C@H](c2ccccc2)[C@H](c2ccccc2)N2[C@H]1[C@@H](C(=O)Nc1nc3ccccc3s1)[C@]1(C(=O)Nc3ccccc31)[C@H]2c1ccc(OCCO)cc1	0.471	-0.393 (inactive)	0.23	-0.0895	0.546	0.823	0.328	1.3	0.608	1.12	1.55	1.19	0.522	1.01	1.45	1.18	-2.15	1.2	-0.0258	-4.2 (inactive)
